Results filed as inconclusive are left out. Active and inactive are the calls of the source. Unless noted, calls follow the shape of the dose curve; as a rule, active = well fitted curve in the direction sought with a large enough effect in the repeat runs; inconclusive = weak or mixed curves; inactive = no such curve, though single readings can be large; an effect the other way counts as inactive or inconclusive.
Columns and labels:
[1] = qHTS assay to identify small molecule agonists of the RXR signaling pathway - cell viability counter screen (AID 1159529);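 also: HEK 293T cells carrying an RXR-alpha UAS beta-lactamase reporter; series mostly up to about 77 µM; nearly all actives have a fitted effect of over 50% in size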
Outline: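 Counter screen: CellTiter-Glo luminescence. Cells: RXR-alpha-UAS-bla HEK 293T. Medium: 2% charcoal-stripped FBS. Treatment: 16 h, 37 C. Reagent incubation: 30 min, RT.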

[2] = qHTS assay to identify small molecule antagonists of the retinoid acid receptor (RAR) signaling pathway - cell viability counter screen (AID 1159551); also: nearly all actives have a fitted effect of over 35% in size
Outline: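 C3RL4 RARE-luciferase line; cpds + retinol 1 uM final, 6 h, 37 C/5% CO2; CellTiter-Glo ATP luminescence, 30 min RT.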

[3] = qHTS assay to identify small molecule antagonists of the estrogen related receptor (ERR) signaling pathway from Tox21 library - cell viability counter screen (AID 1224834); also: nearly all actives have a fitted effect of over 30% in size
Outline: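 Multiplexed viability counter screen in ERR cells: 17.5 h compound exposure at 37 C, CellTiter-Fluor added, 30 min at 37 C/5% CO2, fluorescence read.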

[4] = target: Luciferin 4-monooxygenase (Photinus pyralis) (UniProt P08659); assay: qHTS assay to identify small molecule inhibitors of firefly luciferase (AID 1224835); also: series mostly up to about 120 µM; nearly all actives have a fitted effect of over 25% in size
Luciferin 4-monooxygenase (Photinus pyralis), sequence (P08659 whole entry, looked up): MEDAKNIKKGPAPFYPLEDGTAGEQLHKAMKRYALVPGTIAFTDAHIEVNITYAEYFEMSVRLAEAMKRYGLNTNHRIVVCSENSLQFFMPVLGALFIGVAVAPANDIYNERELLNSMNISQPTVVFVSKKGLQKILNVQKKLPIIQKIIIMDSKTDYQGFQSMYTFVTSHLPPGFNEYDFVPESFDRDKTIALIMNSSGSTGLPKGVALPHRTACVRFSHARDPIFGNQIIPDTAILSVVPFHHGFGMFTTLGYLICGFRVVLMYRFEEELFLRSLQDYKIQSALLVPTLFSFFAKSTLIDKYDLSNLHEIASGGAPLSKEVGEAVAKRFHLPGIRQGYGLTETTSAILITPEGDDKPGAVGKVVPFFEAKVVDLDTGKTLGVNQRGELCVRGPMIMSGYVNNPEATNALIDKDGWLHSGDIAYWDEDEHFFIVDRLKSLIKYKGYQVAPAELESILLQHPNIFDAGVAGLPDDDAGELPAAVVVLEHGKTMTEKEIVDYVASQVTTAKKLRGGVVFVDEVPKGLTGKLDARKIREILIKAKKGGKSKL
Outline: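 Inhibition of purified Photinus luciferase is measured by luminescence. Substrate levels (D-luciferin, ATP) sit at their KM values. Each compound is tested in a concentration series.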

[5] = qHTS assay to identify small molecule agonists of the constitutive androstane receptor (CAR) signaling pathway - cell viability counter screen (AID 1224836); also: series mostly up to about 92 µM; nearly all actives have a fitted effect of over 45% in size
Outline: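 Double-stable HepG2 hepatoma cells (hCAR plus CYP2B6-2.2kb) are treated for 23 h at 37 C with test compounds in 15-point concentration series. PK11195 at 0.75 uM final is co-added. Cell viability is quantified by CellTiter-Fluor.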

[6] = target: Nuclear receptor subfamily 1 group I member 3 (Homo sapiens) (UniProt Q14994); assay: qHTS assay to identify small molecule agonists of the constitutive androstane receptor (CAR) signaling pathway (AID 1224839);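 also: HepG2 cells stably carrying human CAR and a CYP2B6 luciferase reporter; series mostly up to about 92 µM; nearly all actives have a fitted effect of over 15% in size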
Nuclear receptor subfamily 1 group I member 3 (Homo sapiens), sequence (Q14994 whole entry, looked up): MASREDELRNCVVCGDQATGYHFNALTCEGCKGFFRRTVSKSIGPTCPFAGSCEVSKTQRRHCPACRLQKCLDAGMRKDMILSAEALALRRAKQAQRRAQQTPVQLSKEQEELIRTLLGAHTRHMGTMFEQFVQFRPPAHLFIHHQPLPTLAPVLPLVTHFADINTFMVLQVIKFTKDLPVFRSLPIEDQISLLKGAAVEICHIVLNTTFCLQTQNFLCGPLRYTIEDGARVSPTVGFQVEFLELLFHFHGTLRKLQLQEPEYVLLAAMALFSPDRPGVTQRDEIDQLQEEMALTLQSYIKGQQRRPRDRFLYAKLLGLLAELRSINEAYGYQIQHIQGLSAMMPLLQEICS
Outline: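 Readout: firefly luciferase luminescence via ONE-Glo. System: HepG2 double-stable for hCAR and CYP2B6-2.2kb. Conditions: 15-point compound titration, PK11195 at 0.75 uM final, 24 h incubation.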

[7] = qHTS assay to identify small molecule antagonists of the estrogen related receptor signaling pathway with the pleiotropic PPARgamma coactivator (PGC) from Tox21 10K library - cell viability counter screen (AID 1224840; active = well fitted cell-killing curve with a large enough effect in the repeat runs, not every such curve was filed as active; also: nearly all actives have a fitted effect of over 40% in size)
Outline: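 Fluorescence read-out of CellTiter-Fluor viability reagent, added after cells had been exposed to compound in DMSO for 17.5 h at 37 C; 30 min development at 37 C/5% CO2. Cells: PGC/ERR line, 2,000/well.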

[8] = qHTS assay to identify small molecule antagonists of the estrogen related receptor signaling pathway with the pleiotropic PPARgamma coactivator (PGC) from Tox21 10K library (AID 1224841; call rule not given here; also: series mostly up to about 92 µM; actives are mostly falling curves and most rising ones were filed inactive; nearly all actives have a fitted effect of over 50% in size)
Outline: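 Luminescence read-out (One-Glo luciferase reagent, 30 min at room temperature) from PGC/ERR cells exposed to DMSO-dissolved test compounds for 18 h at 37 C; cells, 2,000 per well, had been preincubated 6 h before compound transfer.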

[9] = qHTS assay to identify small molecule agonists of the estrogen related receptor signaling pathway with the pleiotropic PPARgamma coactivator (PGC) from Tox21 10K library (AID 1224842); also: nearly all actives have a fitted effect of over 15% in size
Outline: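 Luminescence from One-Glo (30 min, room temperature) measured after PGC/ERR cells had 18 h at 37 C with pinned compound (23 nL in DMSO). Cells had been seeded at 2,000 per well and pre-incubated 6 h.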

[10] = target: Thyrotropin receptor (Homo sapiens) (UniProt P16473); assay: qHTS assay to identify small molecule agonists of the thyroid stimulating hormone receptor (TSHR) signaling pathway (AID 1224843; calls by dose curve; also: nearly all actives have a fitted effect of over 45% in size)
Thyrotropin receptor (Homo sapiens), sequence (P16473 whole entry, looked up): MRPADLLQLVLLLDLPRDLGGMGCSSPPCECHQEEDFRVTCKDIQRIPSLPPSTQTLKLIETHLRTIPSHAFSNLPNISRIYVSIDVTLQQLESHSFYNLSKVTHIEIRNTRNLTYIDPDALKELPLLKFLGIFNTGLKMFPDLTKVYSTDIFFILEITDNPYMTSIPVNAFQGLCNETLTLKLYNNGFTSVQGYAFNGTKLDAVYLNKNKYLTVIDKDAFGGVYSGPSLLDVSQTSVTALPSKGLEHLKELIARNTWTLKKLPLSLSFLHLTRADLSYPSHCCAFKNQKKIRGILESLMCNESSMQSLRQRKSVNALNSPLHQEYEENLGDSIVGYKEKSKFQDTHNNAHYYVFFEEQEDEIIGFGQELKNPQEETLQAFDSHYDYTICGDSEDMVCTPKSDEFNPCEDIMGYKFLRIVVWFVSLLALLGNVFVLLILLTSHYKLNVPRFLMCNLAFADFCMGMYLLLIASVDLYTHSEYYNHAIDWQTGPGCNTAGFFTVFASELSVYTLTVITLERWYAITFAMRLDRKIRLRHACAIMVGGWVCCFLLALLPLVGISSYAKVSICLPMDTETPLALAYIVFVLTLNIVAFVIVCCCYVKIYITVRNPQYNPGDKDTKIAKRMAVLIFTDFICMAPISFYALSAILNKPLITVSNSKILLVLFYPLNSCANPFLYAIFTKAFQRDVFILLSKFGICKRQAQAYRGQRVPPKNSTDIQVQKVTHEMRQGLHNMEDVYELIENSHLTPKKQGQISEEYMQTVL
Outline: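 Agonist activity read as cAMP rise via d2/cryptate HTRF competition, 1 h room-temperature detection, in HEK293 cells expressing TSHR. Fifteen-point titrations, each run in triplicate, with a 30 min room-temperature incubation beforehand.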

[11] = qHTS assay to identify small molecule antagonists of the constitutive androstane receptor (CAR) signaling pathway - cell viability counter screen (AID 1224837); also: series mostly up to about 92 µM; nearly all actives have a fitted effect of over 45% in size
Outline: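 Read-out: CellTiter-Fluor fluorescence after 23 hr at 37 C/5% CO2. Cells: HepG2 double-stable for hCAR and CYP2B6-2.2kb. Compounds tested at 15 concentrations in the presence of CITCO, final concentration 50 nM.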

[12] = qHTS assay to identify small molecule antagonists of the retinoic acid receptor (RAR) signaling pathway (AID 1159552; also: nearly all actives have a fitted effect of over 50% in size)
Outline: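 Antagonism of retinol-induced RARE reporter activity was measured in C3RL4 cells. Exposure to compounds and 1 uM final retinol lasted 6 hr at 37 C, with luminescence as endpoint.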

[13] = qHTS assay to identify small molecule agonists of the retinoic acid receptor (RAR) signaling pathway (AID 1159553)
Outline: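 RARE-luc C3RL4 cells; overnight attachment 37 C/5% CO2; compound (DMSO) 6 hr; luciferase reagent, 30 min RT; luminescence read-out.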

[14] = target: Nuclear receptor subfamily 1 group I member 3 (Homo sapiens) (UniProt Q14994); assay: qHTS assay to identify small molecule antagonists of the constitutive androstane receptor (CAR) signaling pathway (AID 1224838);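 also: HepG2 cells stably expressing hCAR with CYP2B6 luciferase reporter stimulated by CITCO; nearly all actives have a fitted effect of over 40% in size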
Outline: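 Read-out: ONE-Glo luciferase luminescence after 30 min at room temperature. HepG2-CYP2B6-hCAR double-stable cells, compounds in 15-point titration plus 50 nM CITCO final, 24 h at 37 C/5% CO2.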

Measured: Potency

CN1CCC(O)(c2ccc(F)cc2)C(C(=O)c2ccc(F)cc2)C1 (stereo not given)
not listed: [11] | [12] | [13] | [14]
inactive: all other assays above

N#CCBr
not listed: [3] | [9] | [12] | [13] | [14]
inactive: all other assays above

CC(C(O)c1ccccc1)N(C)C/C=C/c1ccccc1 (stereo not given)
not listed: [1] | [8] | [9]
inactive: all other assays above

Source: PubChem BioAssay (Tox21)
